From PubChem BioAssay (NCI)
The panel holds about 83,000 compounds, 20% with a hit somewhere; the sample as a whole holds those more often.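 Testing used 96-well plates and a 48-hour single-concentration exposure. Example: -40 means 40% of the starting cells died.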 Values without a mark were called inactive. The source made the active and inactive calls. The calls were made as follows: active = growth percent below 10; inactive = the rest.

Tested on: HOP-62 NSCLC
Experiment: NCI-60 one-dose screen, 48 h (100 = growth as untreated, 0 = no growth, -100 = all killed)
Conditions: 10 µM unless noted

| Compound | growth |
| --- | --- |
| COc1cc(/C=C\c2cc(OC)c(OC)c(OC)c2)cc(N/C=C\C(=O)c2cc(OC)c(OC)c(OC)c2)c1OC | 13.3% |
| N#C[S-].[Au+].c1ccc(CN2[CH-]N(Cc3ccccc3)C(c3ccccc3)=C2c2ccccc2)cc1 | 16% |
| O=[N+]([O-])c1ccc(OP(=O)(CCl)N(CCCl)CCCl)cc1 (stereo unspecified) | 93.5% |
| O=C1CC2(CC3(Cl)C(Cl)=C(Cl)C2(Cl)C3(Cl)Cl)C(=O)O1 (stereo unspecified) | 91.6% |
| COc1cc2c(cc1OCCCCCn1c(-c3ccco3)nc3ccccc31)N=C[C@@H]1CCCN1C2=O | 6.15% (active) |
| O=C(O)c1ccc([S-])cc1.[Au+].c1ccc(CN2[CH-]N(Cc3ccccc3)C(c3ccccc3)=C2c2ccccc2)cc1 | -28% (active) |
| N#C[Se]Cc1cc(-c2ccccc2)n(-c2ccc(S(N)(=O)=O)cc2)n1 | -87.3% (active) |
| COc1cc2c(cc1OCCCCn1c(-c3cccs3)nc3ccccc31)N=C[C@@H]1CCCN1C2=O | 17.7% |
| COc1ccc(/C=C\c2cc(OC)c(OC)c(OC)c2)cc1OCC(=O)Nc1nc2ccc(F)cc2s1 | 51% |
| O=C(Nc1ccc([N+](=O)[O-])cc1)C(Cl)(Cl)Cl | 96.9% |
| C[CH2][Sn]([Cl])([Cl])[CH2]C.Oc1ccccc1C=NCCN=Cc1ccccc1O | 99.2% |
| C[N+]12CN3CN(CN(C3)C1)C2 | 88% |
| C[C@]12CC[C@@H]3c4ccc(Oc5nc(N6CC6)nc(N6CC6)n5)cc4CC[C@H]3[C@@H]1CCC2=O | 11.7% |
| c1ccc(COc2ccc3[nH]cc(CCN(Cc4ccccc4)Cc4ccccc4)c3c2)cc1 | 99.4% |
| [Au+].[N-]=C=O.c1ccc(CN2[CH-]N(Cc3ccccc3)C(c3ccccc3)=C2c2ccccc2)cc1 | 116% |
| CC1=C(CCCNS(C)(=O)=O)C2=C(C)C3(CC3)[C@@](C)(O)C(=O)C2=C1 | -20.5% (active) |
| C[C@]12CC[C@H]3[C@@H](CC[C@]4(O)C[C@@H](O[C@@H]5O[C@H](CO)[C@@H](O[C@@H]6OC[C@@H](O)[C@H](O)[C@H]6O)[C@H](O)[C@H]5O)CC[C@]34C=O)[C@@]1(O)CC[C@@H]2C1=CC(=O)OC1 | -68.4% (active) |
| CN1C(=O)N[C@H]2[C@@H]3NC(=O)c4ccc(Br)n4[C@@H]3C[C@]21O | -31.8% (active) |
| COC1OC(CO)C(O)C(O)[CH]1[Hg][O]C(C)=O (stereo unspecified) | 102% |

| Compound | growth |
| --- | --- |
| OCc1ccc2c(c1)OCO2 | 93.5% |
| Nc1nnnc2nc[nH]c12 | -11.4% (active) |
| CC1CCCC(C[N+](C)(C)C)C1=O (stereo unspecified) | 106% |
| CNC(=O)Oc1cccc(C(F)(F)F)c1 | 107% |
| COc1cc2c(cc1OCCCn1c(-c3ccccn3)nc3ccccc31)N=C[C@@H]1CCCN1C2=O | 18% |
| CCCCCCCOC(C(=O)OCCN(CC)CC)(c1ccccc1)c1ccccc1 | 89.6% |
| CC(=O)OCC1O[C@@H]([S-])C(OC(C)=O)[C@H](OC(C)=O)[C@@H]1OC(C)=O.[Au+].c1ccc(CN2[CH-]N(Cc3ccccc3)C(c3ccccc3)=C2c2ccccc2)cc1 | 92.8% |
| COc1ccc(C(=O)c2sc3nc4c(cc3c2N)N2CCC4CC2)cc1OC | 72.9% |
| CC(CC1CCCCC1)NCc1ccccc1 (stereo unspecified) | 102% |
| COc1ccc(/C=C\c2cc(OC)c(OC)c(OC)c2)cc1OCC(=O)Nc1nc2ccc(C(F)(F)F)cc2s1 | 45.4% |
| O=C1CCC2(O)[C@@H]3Cc4ccc(O)c5c4[C@]2(CCN3Cc2ccoc2)C1O5 (stereo partly specified) | 106% |
| C/C(=C\c1cc(C(F)(F)F)nn1CCNC(=O)OC(C)(C)C)[C@@H]1C[C@@H]2O[C@]2(C)CCC[C@H](C)[C@H](O)[C@@H](C)C(=O)C(C)(C)[C@@H](O)CC(=O)O1 | 78.8% |
| CC(C)CCC(=O)O[C@H]1CC[C@H]2[C@@H]3CCC4=CC(=O)CC[C@]4(C)[C@H]3CC[C@]12C | 102% |
| ClCCN(CCCl)Cc1ccc(Nc2ccnc3cc(Cl)ccc23)cc1 | 31.3% |
| COc1cc(NC(C)CCCNC2CN3CCC2CC3)c2ncccc2c1 (stereo unspecified) | 75.8% |
| C=CCCCN=C=S | 76.1% |
| CCN(CC)CCOC(=O)C(OC(C)C)(c1ccccc1)c1ccccc1 | 94.8% |
| CCC1(C(C)C)C(=O)NC(=S)NC1=O | 102% |
| CC[C@]12C=CCN3CC[C@]4(C(=C(C(=O)OC)C1)Nc1cc(OC)c(OC(C)=O)cc14)[C@@H]32 | 20.5% |

Tested on: NCI-H460 lung
Experiment: as above
Conditions: 10 µM unless noted

| Compound | growth |
| --- | --- |
| COc1cc(/C=C\c2cc(OC)c(OC)c(OC)c2)cc(N/C=C\C(=O)c2cc(OC)c(OC)c(OC)c2)c1OC | 17.3% |
| N#C[S-].[Au+].c1ccc(CN2[CH-]N(Cc3ccccc3)C(c3ccccc3)=C2c2ccccc2)cc1 | 4.03% (active) |
| O=[N+]([O-])c1ccc(OP(=O)(CCl)N(CCCl)CCCl)cc1 (stereo unspecified) | 105% |
| O=C1CC2(CC3(Cl)C(Cl)=C(Cl)C2(Cl)C3(Cl)Cl)C(=O)O1 (stereo unspecified) | 112% |
| COc1cc2c(cc1OCCCCCn1c(-c3ccco3)nc3ccccc31)N=C[C@@H]1CCCN1C2=O | 4.72% (active) |
| O=C(O)c1ccc([S-])cc1.[Au+].c1ccc(CN2[CH-]N(Cc3ccccc3)C(c3ccccc3)=C2c2ccccc2)cc1 | -29% (active) |
| N#C[Se]Cc1cc(-c2ccccc2)n(-c2ccc(S(N)(=O)=O)cc2)n1 | -56.8% (active) |
| COc1cc2c(cc1OCCCCn1c(-c3cccs3)nc3ccccc31)N=C[C@@H]1CCCN1C2=O | -4.31% (active) |
| COc1ccc(/C=C\c2cc(OC)c(OC)c(OC)c2)cc1OCC(=O)Nc1nc2ccc(F)cc2s1 | 23.9% |
| O=C(Nc1ccc([N+](=O)[O-])cc1)C(Cl)(Cl)Cl | 104% |
| C[CH2][Sn]([Cl])([Cl])[CH2]C.Oc1ccccc1C=NCCN=Cc1ccccc1O | 107% |
| C[N+]12CN3CN(CN(C3)C1)C2 | 107% |
| C[C@]12CC[C@@H]3c4ccc(Oc5nc(N6CC6)nc(N6CC6)n5)cc4CC[C@H]3[C@@H]1CCC2=O | -33.8% (active) |
| c1ccc(COc2ccc3[nH]cc(CCN(Cc4ccccc4)Cc4ccccc4)c3c2)cc1 | 91.6% |
| [Au+].[N-]=C=O.c1ccc(CN2[CH-]N(Cc3ccccc3)C(c3ccccc3)=C2c2ccccc2)cc1 | 98.5% |
| CC1=C(CCCNS(C)(=O)=O)C2=C(C)C3(CC3)[C@@](C)(O)C(=O)C2=C1 | 1% (active) |
| C[C@]12CC[C@H]3[C@@H](CC[C@]4(O)C[C@@H](O[C@@H]5O[C@H](CO)[C@@H](O[C@@H]6OC[C@@H](O)[C@H](O)[C@H]6O)[C@H](O)[C@H]5O)CC[C@]34C=O)[C@@]1(O)CC[C@@H]2C1=CC(=O)OC1 | -9.57% (active) |
| CN1C(=O)N[C@H]2[C@@H]3NC(=O)c4ccc(Br)n4[C@@H]3C[C@]21O | -10.6% (active) |
| COC1OC(CO)C(O)C(O)[CH]1[Hg][O]C(C)=O (stereo unspecified) | 94.9% |

| Compound | growth |
| --- | --- |
| OCc1ccc2c(c1)OCO2 | 103% |
| Nc1nnnc2nc[nH]c12 | 20.6% |
| CC1CCCC(C[N+](C)(C)C)C1=O (stereo unspecified) | 117% |
| CNC(=O)Oc1cccc(C(F)(F)F)c1 | 114% |
| COc1cc2c(cc1OCCCn1c(-c3ccccn3)nc3ccccc31)N=C[C@@H]1CCCN1C2=O | -22.7% (active) |
| CCCCCCCOC(C(=O)OCCN(CC)CC)(c1ccccc1)c1ccccc1 | 84.4% |
| CC(=O)OCC1O[C@@H]([S-])C(OC(C)=O)[C@H](OC(C)=O)[C@@H]1OC(C)=O.[Au+].c1ccc(CN2[CH-]N(Cc3ccccc3)C(c3ccccc3)=C2c2ccccc2)cc1 | 62% |
| COc1ccc(C(=O)c2sc3nc4c(cc3c2N)N2CCC4CC2)cc1OC | 103% |
| CC(CC1CCCCC1)NCc1ccccc1 (stereo unspecified) | 105% |
| COc1ccc(/C=C\c2cc(OC)c(OC)c(OC)c2)cc1OCC(=O)Nc1nc2ccc(C(F)(F)F)cc2s1 | 7.6% (active) |
| O=C1CCC2(O)[C@@H]3Cc4ccc(O)c5c4[C@]2(CCN3Cc2ccoc2)C1O5 (stereo partly specified) | 103% |
| C/C(=C\c1cc(C(F)(F)F)nn1CCNC(=O)OC(C)(C)C)[C@@H]1C[C@@H]2O[C@]2(C)CCC[C@H](C)[C@H](O)[C@@H](C)C(=O)C(C)(C)[C@@H](O)CC(=O)O1 | 30.5% |
| CC(C)CCC(=O)O[C@H]1CC[C@H]2[C@@H]3CCC4=CC(=O)CC[C@]4(C)[C@H]3CC[C@]12C | 98.7% |
| ClCCN(CCCl)Cc1ccc(Nc2ccnc3cc(Cl)ccc23)cc1 | 2.98% (active) |
| COc1cc(NC(C)CCCNC2CN3CCC2CC3)c2ncccc2c1 (stereo unspecified) | 106% |
| C=CCCCN=C=S | 47.9% |
| CCN(CC)CCOC(=O)C(OC(C)C)(c1ccccc1)c1ccccc1 | 100% |
| CCC1(C(C)C)C(=O)NC(=S)NC1=O | 102% |
| CC[C@]12C=CCN3CC[C@]4(C(=C(C(=O)OC)C1)Nc1cc(OC)c(OC(C)=O)cc14)[C@@H]32 | 8.27% (active) |
